# Results from PubChem BioAssay (NCI).
# About 79,000 compounds went through this panel and 15% of them were active in at least one assay; those are over-represented in the sample as a whole. Unmarked numbers belong to inactive results. Calls of active or inactive are those of the source. Rule as the data show it: active = growth inhibition above about 70%; inactive = the rest.
# How the values were obtained:
# [1] = NCI Yeast Anticancer Drug Screen. Data for the rad50 strain (AID 155);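 also: 0% = growth of vehicle-only cultures of the same strain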; conditions: S. cerevisiae rad50 strain growth inhibition; at 50.0 µM; active compounds read high
# Method in brief: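 Readout: growth inhibition relative to vehicle-treated cultures. Compound exposure was carried out in a genetically defined yeast strain deficient in DNA damage repair.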
# [2] = NCI Yeast Anticancer Drug Screen. Data for the mec2-1 strain (AID 157); conditions: S. cerevisiae mec2-1 strain, at 50.0 µM, active compounds read high
# Method in brief: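 Strain: mec2-1 (DNA repair/cell cycle alteration). Compound exposure, then growth measured; inhibition expressed relative to vehicle.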
# [3] = NCI Yeast Anticancer Drug Screen. Data for the sgs1 mgt1 strain (AID 161);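 also: 0% = growth of cultures given vehicle only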; conditions: S. cerevisiae sgs1 mgt1 strain, at 50.0 µM, active compounds read high
# Method in brief: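 Mutant yeast exposed to compound; growth scored against vehicle-only wells.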
# [4] = NCI Yeast Anticancer Drug Screen. Data for the cln2 rad14 strain (AID 165);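 also: 0% = growth equal to vehicle treated cultures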; conditions: S. cerevisiae cln2 rad14 strain, at 50.0 µM, active compounds read high
# Method in brief: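 Compounds are applied to the cln2 rad14 yeast strain, and growth is then compared with that of vehicle-treated cultures to give inhibition.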
# [5] = NCI Yeast Anticancer Drug Screen. Data for the bub3 strain (AID 167); conditions: S. cerevisiae bub3 mutant strain, at 50.0 µM, active compounds read high
# Method in brief: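 Readout: yeast growth inhibition, expressed relative to vehicle-only wells. The test organism is a mutant strain from a panel with lesions in DNA repair or checkpoint genes.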
# [6] = NCI Yeast Anticancer Drug Screen. Data for the mlh1 rad18 strain (AID 175); conditions: S. cerevisiae mlh1 rad18 strain growth inhibition; at 50.0 µM; active compounds read high
# Method in brief: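 Read-out is yeast growth inhibition, calculated against vehicle-only controls. The compound was applied to a strain engineered with DNA damage repair alterations.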
Structure (SMILES),growth inhibition [1],growth inhibition [2],growth inhibition [3],growth inhibition [4],growth inhibition [5],growth inhibition [6]
CCOC(=O)c1c2c(nc3c1CCCC3)CCCC2,3.2%,3.45%,-1.6%,-1.05%,7.4%,-24.9%
O/N=C(\c1ccccc1)c1ccc2ncccc2c1,37%,41.2%,27.9%,2.8%,7.45%,23.3%
CCCC(=O)Nc1ccccc1,18.1%,-15.8%,8.75%,7%,-4.75%,19.6%
CN(C)c1ccc(/C=C(\C#N)c2ccc(F)cc2F)cc1,0.4%,-2.75%,-3.4%,-9.05%,-5.25%,-23.9%
C=C1C(=O)OC2CCCC(O)C12 (stereo not given),2.35%,2.45%,-6.55%,-39%,-12.2%,1.9%
CC1C(c2ccccc2)=NN(C)c2ccccc21 (stereo not given),19.6%,0.6%,3.7%,-28.1%,8.45%,21.8%
COc1cc(C(=O)c2cocc2C(=O)c2ccc3c(c2)OCO3)cc(OC)c1OC,-17.2%,-33.3%,-10.3%,-18.4%,-25.6%,-14.8%
O=C(c1ccccc1)C1C(C(=O)c2ccccc2)C(c2ccccc2)N(c2ccccc2)C1c1ccccc1 (stereo not given),27.4%,17.8%,-27.1%,18.9%,-12.2%,-75.2%
COc1cc2c(c(Cl)c1O)C(=O)OC2,-4.25%,-7.8%,12.8%,3.55%,-6.8%,17.4%
O=C1C2C3CCC(O3)C2C(=O)N1Cc1ccccc1CN1C(=O)C2C3CCC(O3)C2C1=O (stereo not given),82% (active),95.2% (active),89.2% (active),98.6% (active),98.1% (active),95.8% (active)
C/C(CCc1cccc([N+](=O)[O-])c1)=N\NC(N)=O,-19.1%,-10.5%,-6.5%,-1.95%,7.4%,-29.5%
CCC1(O)CCCCC1,-16.4%,-23.4%,-30.1%,-37.9%,-18.6%,-21.7%
FC(F)(F)c1nc(=S)c2cn[nH]c2[nH]1,4.35%,31.1%,8.45%,-12.2%,35.5%,-5.3%
Nc1cccc(N=[N+]([O-])c2cccc(N)c2)c1,18.9%,8.05%,-10.5%,-22.1%,12.2%,27.6%
COC(=O)c1cn[nH]c1CC(N)=O,35.9%,11.5%,25.1%,-17.1%,12.3%,19.9%
CCCCCCCC[N+](C)(C)C,-48.8%,-44.5%,-26.6%,11.5%,-28.7%,-39.8%
O=c1[nH]c(=O)n(COC(CO)CO)cc1-c1ccccc1,-24.4%,-31.8%,2.65%,-4.15%,-18.4%,-19.9%
Cc1cc(Cl)ccc1OCCCC(=O)NC(Cc1c[nH]c2ccccc12)C(=O)O (stereo not given),3.35%,2.9%,17.7%,22.4%,-2.4%,9.35%
Cc1cc(Nc2ccc(O)cc2)nc(Nc2ccc(O)cc2)n1,-8.25%,-18.4%,-35.3%,-34%,10.9%,-2.3%
OCC(CO)(CO)CO,18.9%,-0.7%,-6.8%,-16.1%,28.8%,-5.3%

Structure (SMILES),growth inhibition [1],growth inhibition [2],growth inhibition [3],growth inhibition [4],growth inhibition [5],growth inhibition [6]
COc1ccc2c(c1)/C(=C/c1cc(OC)c(OC)c(OC)c1)C(=O)N2,4.3%,-27.2%,-8.7%,-1.4%,1.2%,2.85%
O=NNc1ccnc(-c2cc(NN=O)ccn2)c1,22.2%,16.4%,6.3%,-0.9%,-12.5%,34%
CCCOC(=O)CCBr,-2.55%,10.1%,-13.9%,-57%,-22.9%,-8.1%
CC(=O)[CH-]C(=O)c1ccccc1.CC(=O)[CH-]C(=O)c1ccccc1.CC12CC3(C)CC(C)(C1)CC([O-])(C2)C3.CC[O-].[Ti+4],15.1%,21.8%,28.6%,23.8%,8.55%,18%
NC(=O)CO,22.2%,-15.9%,17.6%,5.35%,5.7%,19.5%
CC1(O)c2ccccc2-c2nc3ccccc3nc21 (stereo not given),15.1%,14.4%,-16.4%,-11.8%,-0.35%,-15.4%
CCCCCCCCCCCSc1ccc2ccccc2c1,5.75%,14.7%,6.75%,-20.5%,-18.6%,5.3%
N#Cc1ccc(-n2cccc2)cc1,-1.8%,-1.6%,7.35%,-26.8%,-6.2%,-4.5%
CCOC(=O)CCCc1ccccc1,-13.2%,-32.5%,-2.65%,32.2%,4.05%,-2.25%
O=C(/C=C/c1ccccn1)c1ccc(Cl)cc1,22.1%,10.7%,24.1%,16.9%,22.4%,13.1%
Cc1cccc(C(=O)OCc2ccccc2CN2CCCC2)c1,1.5%,-7.75%,-10.1%,2.85%,-2.05%,-1.45%
C(=C/c1ccccc1)/C=N/N1CCN(/N=C/C=C/c2ccccc2)CC1,-1.4%,20.6%,14.8%,-7.1%,18.5%,-7.05%
COC1=CC(=O)C(=O)C=C1C(C)(C)C,49.2%,40.3%,48.8%,2.45%,49.4%,9.55%
NC(CO)C(O)c1ccc([N+](=O)[O-])cc1 (stereo not given),-14.6%,-33.2%,-3.3%,-7.25%,-12.2%,-13.7%
COC(=O)/C(=C/Cl)NC(C)=O,3.2%,-7.55%,-4.8%,-9.9%,8.7%,5.8%
Nc1nc(N)c2cc(N3CCCC3c3ccc(Cl)cc3)ccc2n1 (stereo not given),90.8% (active),92.5% (active),91.5% (active),90.5% (active),91.6% (active),91% (active)
[O-][n+]1cc(N=Nc2ccc(Cl)cc2)nn1-c1ccc(Cl)cc1,-11.6%,-33.8%,-8.5%,9.85%,-1.1%,-14.3%
Cc1c(C)c(C)c(CNNC(=S)Nc2cccc(Cl)c2)c(C)c1C,-6.35%,5.7%,-1.35%,-3.45%,-3.5%,21.1%
COC(=O)c1noc2c1CSC1=C2CS(=O)(=O)c2ccccc21,16.4%,22%,30.4%,14.8%,17.2%,26.6%
CCCCCCCCCCCCCCCCOC(=O)c1cc([N+](=O)[O-])cc([N+](=O)[O-])c1Sc1ncnc2nc[nH]c12,-3.8%,-7.8%,3.5%,-2.35%,-21.2%,-32.2%
